Assay results: the supplement of paper PMC12819154, “High-throughput peptide-centric local stability assay extends protein–ligand identification to membrane proteins, tissues and bacteria” (Nature Structural & Molecular Biology, 2025)

Each target was assayed with Nc1ncnc2c1ncn2[C@@H]1O[C@H](COP(=O)(O)OP(=O)(O)OP(=O)(O)O)[C@@H](O)[C@H]1O [adenosine 5'-triphosphate] (assay: log2 fold change of tryptic peptide abundance, ligand vs vehicle (limited proteolysis) (log2 ratio); higher = more trypsin-susceptible (destabilized)). Settings: ligand concentration: 5 mM; sample: E. coli desalted lysate; replicate design: treated before aliquoting.
Protocol: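 HT-PELSA: desalted E. coli K-12 BW25113 lysate (with 12 mM MgCl2) incubated with 5 mM ATP (pH 7) or water for 30 min at 25 C, then a 4 min trypsin pulse at 22 C. Peptides were quantified by DIA-MS (4 replicates). Value is the peptide log2 fold change (treated/control); negative = stabilized. Scale: negative = ligand-stabilized region.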

UniProt P53671, sequence (P53671 whole entry, looked up): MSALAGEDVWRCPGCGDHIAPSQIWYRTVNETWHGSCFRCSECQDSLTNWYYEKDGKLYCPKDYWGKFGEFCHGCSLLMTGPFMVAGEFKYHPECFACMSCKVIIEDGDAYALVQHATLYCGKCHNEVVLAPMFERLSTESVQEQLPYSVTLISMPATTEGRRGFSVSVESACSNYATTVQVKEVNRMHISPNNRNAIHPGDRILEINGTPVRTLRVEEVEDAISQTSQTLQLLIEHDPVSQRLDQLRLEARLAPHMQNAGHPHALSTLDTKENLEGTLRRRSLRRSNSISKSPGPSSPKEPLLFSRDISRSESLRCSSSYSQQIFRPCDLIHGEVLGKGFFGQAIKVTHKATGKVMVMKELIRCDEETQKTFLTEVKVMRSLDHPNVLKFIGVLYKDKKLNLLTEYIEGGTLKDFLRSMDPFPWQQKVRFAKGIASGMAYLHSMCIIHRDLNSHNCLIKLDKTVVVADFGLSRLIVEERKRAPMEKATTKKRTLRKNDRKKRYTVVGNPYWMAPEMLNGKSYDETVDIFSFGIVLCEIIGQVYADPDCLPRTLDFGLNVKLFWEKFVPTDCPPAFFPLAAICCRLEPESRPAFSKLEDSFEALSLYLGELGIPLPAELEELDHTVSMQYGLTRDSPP
UniProt Q13177, sequence (Q13177 whole entry): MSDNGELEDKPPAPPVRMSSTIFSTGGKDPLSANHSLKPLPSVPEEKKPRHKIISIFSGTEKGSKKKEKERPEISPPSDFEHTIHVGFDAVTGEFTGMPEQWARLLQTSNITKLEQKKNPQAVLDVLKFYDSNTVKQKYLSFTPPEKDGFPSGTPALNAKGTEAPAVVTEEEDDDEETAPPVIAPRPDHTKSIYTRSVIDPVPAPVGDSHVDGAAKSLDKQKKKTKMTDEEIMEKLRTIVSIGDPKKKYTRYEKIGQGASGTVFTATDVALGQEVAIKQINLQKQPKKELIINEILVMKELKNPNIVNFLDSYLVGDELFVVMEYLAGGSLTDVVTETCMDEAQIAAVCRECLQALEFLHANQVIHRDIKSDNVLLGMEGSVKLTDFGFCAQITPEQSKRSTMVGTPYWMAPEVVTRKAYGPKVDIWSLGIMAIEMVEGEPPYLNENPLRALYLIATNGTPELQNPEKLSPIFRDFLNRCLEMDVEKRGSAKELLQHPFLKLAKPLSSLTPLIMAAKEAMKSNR
UniProt P13000, sequence (P13000 whole entry): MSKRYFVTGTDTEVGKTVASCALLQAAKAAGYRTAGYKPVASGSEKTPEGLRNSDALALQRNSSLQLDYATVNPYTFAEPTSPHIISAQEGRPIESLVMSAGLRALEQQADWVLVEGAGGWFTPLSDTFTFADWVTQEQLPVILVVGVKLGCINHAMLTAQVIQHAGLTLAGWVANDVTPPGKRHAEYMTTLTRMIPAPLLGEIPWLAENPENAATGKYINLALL
UniProt P37194, sequence (P37194 whole entry): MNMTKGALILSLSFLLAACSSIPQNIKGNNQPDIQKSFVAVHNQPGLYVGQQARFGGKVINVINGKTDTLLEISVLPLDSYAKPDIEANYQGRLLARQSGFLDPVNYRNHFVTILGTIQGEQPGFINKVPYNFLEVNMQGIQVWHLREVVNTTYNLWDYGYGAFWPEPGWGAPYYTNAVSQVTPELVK
UniProt P76034, sequence (P76034 whole entry): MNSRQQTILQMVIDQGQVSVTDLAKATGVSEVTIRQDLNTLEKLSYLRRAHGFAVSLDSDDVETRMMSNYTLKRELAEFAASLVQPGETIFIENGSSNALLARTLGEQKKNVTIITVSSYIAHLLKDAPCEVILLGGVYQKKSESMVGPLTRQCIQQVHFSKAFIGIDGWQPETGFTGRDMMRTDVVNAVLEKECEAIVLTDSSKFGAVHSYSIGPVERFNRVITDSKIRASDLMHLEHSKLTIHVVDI
UniProt P37313, sequence (P37313 whole entry): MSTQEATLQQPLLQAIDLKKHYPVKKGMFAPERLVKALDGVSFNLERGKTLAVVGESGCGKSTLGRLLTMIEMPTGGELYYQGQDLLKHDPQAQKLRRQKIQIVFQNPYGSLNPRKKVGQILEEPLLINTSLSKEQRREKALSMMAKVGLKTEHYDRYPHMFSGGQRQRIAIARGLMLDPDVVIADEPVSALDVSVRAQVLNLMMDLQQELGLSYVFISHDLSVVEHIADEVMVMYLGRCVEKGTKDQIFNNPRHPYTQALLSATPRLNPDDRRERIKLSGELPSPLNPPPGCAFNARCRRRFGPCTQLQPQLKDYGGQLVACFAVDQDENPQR
UniProt P07947, sequence (P07947 whole entry, looked up): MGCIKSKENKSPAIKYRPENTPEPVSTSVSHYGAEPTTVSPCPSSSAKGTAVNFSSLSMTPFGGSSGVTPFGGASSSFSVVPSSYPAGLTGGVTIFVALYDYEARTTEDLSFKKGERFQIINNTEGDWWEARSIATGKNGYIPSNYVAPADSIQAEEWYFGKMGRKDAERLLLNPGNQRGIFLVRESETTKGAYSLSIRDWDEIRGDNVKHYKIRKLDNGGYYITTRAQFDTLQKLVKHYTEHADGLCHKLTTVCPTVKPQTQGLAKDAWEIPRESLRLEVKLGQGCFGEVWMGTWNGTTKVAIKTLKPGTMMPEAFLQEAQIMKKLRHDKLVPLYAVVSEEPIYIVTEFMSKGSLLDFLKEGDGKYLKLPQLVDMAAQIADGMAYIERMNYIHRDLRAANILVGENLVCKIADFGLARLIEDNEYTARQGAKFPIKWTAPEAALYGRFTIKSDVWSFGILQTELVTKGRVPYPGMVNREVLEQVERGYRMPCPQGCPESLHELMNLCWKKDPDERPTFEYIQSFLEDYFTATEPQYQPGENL

Target	log2 fold change
UniProt P37194 (peptide sequence: GNNQPDIQK, peptide start residue: 28)	0.489
UniProt P13000 (peptide sequence: TAGYKPVASGSEK, peptide start residue: 34)	-1.41
UniProt P37313 (peptide sequence: GTKDQIFNNPR, peptide start residue: 244)	1.01
UniProt P76034 (peptide sequence: DAPCEVILLGGVYQKK, peptide start residue: 127)	-0.81

The targets below were run with Cc1nc(Nc2ncc(C(=O)Nc3c(C)cccc3Cl)s2)cc(N2CCN(CCO)CC2)n1 [dasatinib] in the same assay as above. Settings: ligand concentration: 5 uM; sample: K562 cleared lysate.

Target	log2 fold change
UniProt P07947 (peptide sequence: LTTVCPTVKPQTQGLAK, peptide start residue: 251)	2.59
PAK2 (peptide sequence: LLQTSNITK, peptide start residue: 105) (UniProt Q13177)	0.206
LIMK2 (peptide sequence: GFFGQAIK, peptide start residue: 340) (UniProt P53671)	-1.19
